Measurements: PubChem BioAssay (NCATS)
Records with an inconclusive call do not appear. Unmarked numbers belong to inactive results. Active and inactive are the calls of the source. The call rests on the fitted dose curve; in most records, active means well fitted inhibition curve with a large enough effect; inconclusive means small, poorly fitted or top-dose-only effect; inactive means flat fitted curve, though single readings scatter.

test system: HEK293; test: Cytotoxic Profiling of Annotated Libraries Using Quantitative High-Throughput Screening (AID 1296008); conditions: Five cell lines viability, CellTiter-Glo ATP luminescence, 48-72 h; max response: active compounds read low; further: nearly all actives have a fitted effect of over 60% in size
Procedure, shortened: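 Cytotoxicity was measured as CellTiter-Glo ATP luminescence, read after 10 min at room temperature. Compound treatment of the cells lasted 48 or 72 hr at 37 degrees Celsius in a qHTS format.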
On the % scale 0 is the no-effect control and ±100 the full control effect; potency means the concentration at half of the fitted maximal effect.

SMILES	max response	Potency
CC(C)(O)/C=C/CC(C)(O)C1C(O)CC2(C)C3CCC4C(C)(C)C(=O)CCC4(C)C3CCC12C (stereo not drawn)	1.96%	
CC(=O)O[C@@H]1c2c3c(cc(O)c2C(=O)O[C@@H]1C)O[C@@]1(C)[C@@H](O)C[C@H]2C(C)(C)C(=O)C=C[C@]2(C)[C@@H]1C3	-27.5%	
Cc1cc(OCc2nc(-c3ccccc3Cl)cs2)ccc1OCC(=O)O	-1.87%	
Cc1ccc(-c2ccc3ncc4c(c3n2)n(C2CCN(C(=O)[C@H](C)O)CC2)c(=O)n4C)cn1		82 nM (active)
O=C(O)COCCN1CCN([C@H](c2ccccc2)c2ccc(Cl)cc2)CC1	-2.41%	
C=C1CCC2C(C)(C(=O)O)CCCC2(C)C1CC/C(=C\CO)CO (stereo not drawn)	2.54%	
COc1ccc2cc(C(C)C(=O)Oc3ccc(C(N)=S)cc3)ccc2c1 (stereo not drawn)	-0.854%	
CN(C)C1CCN(C(=O)c2ccc(NC(=O)Nc3ccc(-c4nc(N5CCOCC5)nc(N5CCOCC5)n4)cc3)cc2)CC1		51.7 nM (active)
CC1(C)CC2C(C1)C(C)(O)C13CC1(COC3=O)C2O (stereo not drawn)	-10.5%	
O=C1Nc2ccccc2C(O)(c2ccccc2)C1O (stereo not drawn)	-7.58%	
CC(C)(C)c1ccc(S(=O)(=O)Nc2ccc(Cl)cc2C(=O)c2cc[n+]([O-])cc2)cc1	-2.23%	
C=C1CCCC2(C)CC3(OC)OC(=O)C(C)=C3CC12 (stereo not drawn)	3.93%	
C[C@@H]1C(=O)O[C@H]2[C@H](O)C34[C@H]5C[C@@H](C(C)(C)C)C36[C@@H](OC(=O)[C@@H]6O)O[C@@]4(C(=O)O5)[C@@]12O (stereo partly drawn)	-1.33%	
